# Spn DPM-DC inh = S. pneumoniae DPM-DC inhibition; hit rate 0.49% among 65,000; AID 556; purified DPM-DC, PK/LDH coupled NADH fluorescence; calls only at 10 µM;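 active = the 320 compounds with the highest percent inhibition in the single-dose primary screen, excluding strongly autofluorescent ones, cut at about 32% in these data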;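 note: kinetic rate of NADH fluorescence loss reporting ADP formed by the decarboxylase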
# Spn MK inh = S. pneumoniae mevalonate kinase inhibition. purified MK, PK/LDH-coupled NADH absorbance 340 nm. inhibition, % at 10 µM. hit rate 0.48% among 65,000. AID 555;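 active = ranked among the strongest by inhibition in the single 10 µM screen, a fixed top-ranked set picked for dose follow-up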
# A340 absorber = compound absorbs light at 340 nm; fold change at 10 µM; 65,000 tested, under 10 active; compound absorbance at 340 nm, fold over control;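 active = at 10 µM dose, initial 340 nm absorbance at least 2 fold that of control wells; inactive = change under 2 fold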;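 note: initial absorbance extrapolated from kinetic A340 decline of NADH oxidation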
# Autofluor 339 = intrinsic fluorescence of library compounds, ex339/em460 – biochemical, MLSMR library, data from DPM-DC assay, artefact control, profiling panel; compound autofluorescence, ex339/em460 nm, NADH buffer; hits give high values; 1 = no-compound wells, NADH background; fluorescence fold increase at 10 µM; hit rate 5.5% among 65,000;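 active = at 10 µM, mean starting fluorescence two-fold or more over control wells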;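 note: signal is the first read of a kinetic run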
# PMK inhibit = S. pneumoniae PMK inhibition; purified PMK, PK/LDH-coupled NADH absorbance 340 nm; inhibition, % at 10 µM; hit rate 0.49% among 65,000; AID 539;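 active = top-ranked compounds by inhibition in the single 10 µM screen, taking a fixed number of the strongest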;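 note: 0% = full reaction with DMSO carrier and 100% = background rate without enzyme reaction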
# NADH enzymes = inhibition of NAD/NADH coupling enzymes, library profiling | hit rate 0.02% among 65,000 | coupled PK/LDH NADH assays, four targets | IC50, µM (highest dose often 10 µM), without a hit: at the top dose inhibition | AID 774;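 active = single-dose screening hits from any of four coupled enzyme assays that gave an IC50 when retested across doses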;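 note: the DPM-DC format reads NADH fluorescence rather than 340 nm absorbance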
# * hit, by the source's call; i = inactive; x = no result shown; + = active, no number. Only some compounds are listed: those with a hit (about 6.8% of all), similar ones and a draw of the others.
SMILES,Spn DPM-DC inh,Spn MK inh,A340 absorber,Autofluor 339,PMK inhibit,NADH enzymes
COc1cc(-c2nc(S(=O)(=O)c3ccc(C)cc3)c(N(C)C)o2)cc(OC)c1OC,i,0,1,1.1,11,5%
Cc1nn(Cc2ccc(Cl)cc2Cl)c(C)c1NC(=O)c1nc2n(n1)C(C(F)F)CC(C)N2 (centres undefined),i,4,0.99,1.2,9,4%
C1CCC(c2nn3c(-c4n[nH]c5c4CCC5)nnc3s2)CC1,i,6,1,1.1,13,6%
Cc1c(O)c(CN2CCCC2)cc2c1oc(=O)c1ccccc12,i,2,1.1,1.2,3,2%
Cc1cc(C)c2c(=O)n(CC(=O)N3CCC(Cc4ccccc4)CC3)sc2n1,+,19,0.99,1.2,7,12%
CN(C1CCCCC1)S(=O)(=O)c1ccc(-n2cnnn2)cc1,i,9,0.99,1.1,9,6%
CCOC(=O)N1CCC2(CC1)CC(=O)c1c(ccc3oc(C(=O)O)c(C)c13)O2,x,9,1,3.4*,10,4%
CCN(c1ccccc1)c1cc(C)nc2nc(C)nn12,i,5,1.1,1,15,7%
COc1ccccc1-c1cc(C2CC2)nc(N)c1C#N,x,6,1.1,2.1*,7,7%
COC(=O)CSc1nc2nc(C)cc(C)n2n1,i,7,0.97,1,2,5%
CCN(CC)CCCN(Cc1cc2cc3c(cc2[nH]c1=O)OCO3)C(=O)Nc1ccccc1OC,+,7,1.2,2.8*,5,15%
CC(C)(C)P(=O)(CO)c1ccccc1 (centres undefined),i,11,1.1,1.1,0,4%
CN1CCN(CCCNC(=O)c2ccc3c(c2)N(Cc2ccccc2)CCS3)CC1,x,0,1.1,2.1*,16,8%
CC1CCN(c2nc(-c3ccco3)c3c(c2C#N)CC(C)(C)OC3)CC1,x,7,1.1,2.1*,15,11%
N=c1c2c(-c3ccccc3)c(-c3ccccc3)oc2ncn1CCCN1CCOCC1,i,12,1.1,1.5,12,11%
CC(=O)OCC(=O)c1ccc2ccn(C(C)=O)c2c1,x,0,1,3.4*,16,2%
Cc1c(C(=O)N2CCN(C(=O)c3ccco3)CC2)sc2nc(-c3ccc(F)cc3)cn12,i,1,1,1.1,5,2%
COc1ccc(C(c2nnnn2Cc2ccc(F)cc2)N2CCN(c3ccccc3)CC2)cc1 (centres undefined),i,8,0.97,1.1,15,8%
COc1ccc(-c2nc(-c3cccs3)c(-c3cccs3)[nH]2)cc1O,i,0,1.1,3*,5,2%
CCOC(=O)N1CCN(C(=O)c2ccc3c(=O)n(Cc4ccc(Cl)cc4)c(=S)[nH]c3c2)CC1,i,0,0.99,0.97,14,6%
CCOC(=O)COc1ccc2c3c(c(=O)oc2c1C)CCC3,i,0,1.1,2.3*,6,9%
CCOC(=O)C1CCCN(C(=O)CCC(=O)Nc2ccc3nc(N4CCOCC4)cc(C)c3c2)C1 (centres undefined),x,8,1,4.7*,10,9%
O=C(CSc1nnc(COc2ccccc2)o1)NCCc1ccccc1,i,9,1,0.92,5,6%
O=C(NCc1ccco1)c1ccc(CN2CCOCC2)cc1,i,6,1,1.1,0,4%
CN1C(=O)c2ccccc2N(C)C1c1cccs1 (centres undefined),x,5,0.98,3.9*,7,6%
SMILES,Spn DPM-DC inh,Spn MK inh,A340 absorber,Autofluor 339,PMK inhibit,NADH enzymes
COc1cc2[nH]c(=O)n(CCC(=O)NC3CCCC3)c(=O)c2cc1OC,i,0,1.1,2*,14,5%
COc1ccc(CN2CCN(c3cccc(C)c3C)CC2)cc1OC,i,51*,1.1,1.1,12,21%
O=C(O)CCCNCc1ccccc1F,i,5,0.98,1.1,11,5%
COc1ccc(NS(=O)(=O)c2c(C)[nH]c(=O)[nH]c2=O)c(OC)c1,i,0,1,1.1,11,2%
COC(=O)c1c(N)c(C#N)c(C)n1-c1ccccc1,i,11,1,1.1,17,9%
COC(=O)c1cc2c(=O)n3ccccc3nc2n(Cc2cccnc2)c1=N,x,6,1.1,3.7*,2,4%
O=c1c[n+]([O-])c2ccccc2n1OCc1c(F)cccc1F,i,8,1.1,1.3,12*,6%
OC1CCCN(Cc2ccc3c(c2)Cc2ccccc2-3)C1 (centres undefined),i,9,1,1.1,33*,14%
CCO/C=C1\C(=O)N(c2ccccc2)C(=O)c2ccccc21,x,17,1.1,2.2*,0,9%
COC(=O)c1[nH]cnc1C(=O)c1ccccc1,i,8,1,1.1,1,3%
CC(C)=CC(=O)Nc1ccc(Br)cc1,i,14,0.97,1.1,+,5%
CCOc1nc(Nc2ccc(-c3nc4ccccc4o3)cc2)nc(N2CCOCC2)n1,x,0,1.1,4.8*,8,4%
Cc1cccc(N2CCN(C(=O)Cn3sc4nc(C)cc(C)c4c3=O)CC2C)c1 (centres undefined),i,14,1.1,1.2,0,9%
CN1CCN(CCC(=O)Nc2ccc(F)c(F)c2)CC1,i,6,1,1.1,0,2%
COc1ccc2[nH]c(=O)c(CN(Cc3ccccc3OC)Cc3nnnn3CC3CCCO3)cc2c1 (centres undefined),i,3,1.1,2.3*,7,11%
CC(=O)Oc1c(C)cc(O)c2ccccc12,i,5,1.1,1.3,2,3%
CS(=O)(=O)c1sc2nc(-c3cccs3)cc(-c3ccccc3)c2c1N,i,0,1,3.8*,7,2%
Cc1ccc2[nH]c(-c3ccccc3)cc(=O)c2c1,x,5,1.1,2.2*,8,7%
CN(C)c1ccc(-c2nnn(CC(=O)N3c4ccccc4CCc4ccccc43)n2)cc1,i,0,1.1,2.6*,0,0%
COCc1cc(C)n(CC(=O)Nc2ccccc2C(=O)OC)c(=O)c1C#N,i,4,1.1,2.8*,11,12%
CN1CCN(C(=O)Nc2cccc3ccccc23)CC1,x,1,1,2.1*,0,1%
O=C1CCCc2nc(N3CCc4ccccc43)ncc21,i,10,1.2,1.9,18,11%
CCCCCCOC(=O)C(C#N)c1nc2ccccc2nc1N1CCN(C)CC1 (centres undefined),x,5,1,3.9*,10,8%
CCn1c(C(=O)N2CCC(C(=O)NCc3ccc4c(c3)OCO4)CC2)cc2sccc21,i,6,0.99,1.1,0,1%

# Screening results deposited in PubChem BioAssay by SRMLSC.
